# Measured values: publication PMC4336329 (PLoS ONE, 2015)
# The whole screen tested about 310,000 compounds, of which about 14,000 (4.5%) showed an effect of 50% or more. The effect is printed as a negative number. This excerpt belongs to a sample that is enriched for strong results.
# Target: human ether-à-go-go-related gene (hERG) potassium channel (human, UniProt Q12809)
# Test: primary screen, population patch clamp on CHO cells stably expressing hERG; higher = less effect of the substance
# 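Also: peak tail current of the secondary pulse compared with the same well before compound.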
# human ether-à-go-go-related gene (hERG) potassium channel, sequence (Q12809 whole entry, looked up): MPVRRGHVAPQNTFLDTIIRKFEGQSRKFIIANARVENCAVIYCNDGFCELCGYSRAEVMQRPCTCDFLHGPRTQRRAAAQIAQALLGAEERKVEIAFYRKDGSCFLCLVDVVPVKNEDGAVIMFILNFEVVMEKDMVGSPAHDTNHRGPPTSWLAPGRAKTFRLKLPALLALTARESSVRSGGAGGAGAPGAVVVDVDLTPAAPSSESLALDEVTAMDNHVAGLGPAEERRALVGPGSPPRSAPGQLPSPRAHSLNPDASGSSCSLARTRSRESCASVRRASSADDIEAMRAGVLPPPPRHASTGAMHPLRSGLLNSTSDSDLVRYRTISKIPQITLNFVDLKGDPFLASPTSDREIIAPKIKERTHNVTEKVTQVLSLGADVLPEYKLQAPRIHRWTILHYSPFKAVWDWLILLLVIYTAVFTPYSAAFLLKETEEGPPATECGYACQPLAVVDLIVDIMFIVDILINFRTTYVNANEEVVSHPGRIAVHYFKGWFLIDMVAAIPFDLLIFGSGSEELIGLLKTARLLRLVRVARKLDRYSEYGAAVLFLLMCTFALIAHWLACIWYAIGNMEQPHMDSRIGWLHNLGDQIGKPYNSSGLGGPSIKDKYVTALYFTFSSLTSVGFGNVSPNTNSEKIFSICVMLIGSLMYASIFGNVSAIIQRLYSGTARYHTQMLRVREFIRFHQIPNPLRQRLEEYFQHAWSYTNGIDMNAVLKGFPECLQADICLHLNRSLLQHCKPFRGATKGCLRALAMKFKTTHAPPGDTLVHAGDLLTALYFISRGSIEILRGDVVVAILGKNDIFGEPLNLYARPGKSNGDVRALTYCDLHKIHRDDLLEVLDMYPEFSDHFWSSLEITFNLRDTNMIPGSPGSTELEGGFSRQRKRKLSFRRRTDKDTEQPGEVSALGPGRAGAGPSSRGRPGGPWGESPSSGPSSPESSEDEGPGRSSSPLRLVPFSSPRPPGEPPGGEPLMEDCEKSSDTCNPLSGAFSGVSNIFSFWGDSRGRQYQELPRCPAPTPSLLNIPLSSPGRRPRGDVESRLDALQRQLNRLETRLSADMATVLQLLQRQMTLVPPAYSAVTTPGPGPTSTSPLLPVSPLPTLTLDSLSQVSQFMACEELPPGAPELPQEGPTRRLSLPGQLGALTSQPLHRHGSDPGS
row,Compound,"hERG current change (%, negative = inhibition) at 10uM [%]"
1,N#Cc1nc(-c2ccco2)oc1NCCCN1CCOCC1,-54.9
2,Cc1cc(C(=O)Nc2nnc(C3CCCCC3)s2)cs1,-5.46
3,COc1ccc(NC(=S)Nc2cccnc2)c(OC)c1,8.2
4,CCC(C)NC(=S)N(CCc1ccccc1)Cc1cc2cc(OC)c(OC)cc2[nH]c1=O (stereo not drawn),-32.4
5,Cc1nonc1OCCNc1ccc([N+](=O)[O-])cc1[N+](=O)[O-],-54.7
6,Cc1ccccc1Nc1nc(N)nc(CSc2ccccc2)n1,-21
7,CCN(CC(=O)Nc1ccccc1C(F)(F)F)C(=O)CCOc1ccc(C)cc1,-13.1
8,O=C(N/C(=C\c1ccccc1)C(=O)N1CCOCC1)c1ccccc1Br,17.9
9,CCOc1ccc(C(=O)CN2CCN(S(=O)(=O)c3ccc(Cl)cc3)CC2)cc1,-40.2
10,CCc1c(C)sc(NC(=O)/C=C/C(=O)O)c1C(N)=O,36.5
11,CCc1ccccc1NC(=S)N(CCN(C)C)Cc1cccs1,-22.4
12,CCC(C(=O)Nc1ccccc1)c1ccccc1 (stereo not drawn),7.86
13,CCN(CC(=O)Nc1c(F)cccc1F)C(=O)C1CCN(C(=O)c2ccc(F)cc2)CC1,4.59
14,c1ccc(CNc2c3ccccc3nc3ccccc23)cc1,-77.1
15,Cc1ccsc1-c1nc(CN2CCN(C)C(=O)[C@@H]2C)c(C)o1,-52.5
16,Cc1cccc2sc(N(CCCN(C)C)C(=O)c3ccco3)nc12.Cl,-74.9
17,COc1cccc(-c2nc(N3CCCC3)c3ccccc3n2)c1O,-5.65
18,Cc1c(NC(=S)Nc2ccccc2)c(=O)n(-c2ccccc2)n1C,32.9
19,Cn1c(SCC(=O)Nc2ccc(F)cc2)nnc1C1CC1,4.27
20,O=C(Nc1ccc(Br)cc1Br)c1cccc2c1C(=O)N(C1CCCCC1)C2,12.8
21,O=C(c1ccc2c(c1)OCO2)N1CCN(c2ccc(C(F)(F)F)cn2)CC1,-55.6
22,CCOC(=O)Cn1c(=O)n(Cc2ccco2)c(=O)c2ccc(C(=O)NC3CCCC3)cc21,-18.9
23,Nc1c(/C=C2\C=Nc3ccccc32)c(=O)nc2sc(CC(=O)N3CCOCC3)nn12,17.2
24,O=C(Cc1csc(NC(=O)c2ccccc2)n1)NO,8.93
